# Assay results: PubChem BioAssay
# Where “and” joins values, the source holds several entries; their conditions need not be identical. Equal values may be shown once. Calls of active or inactive are those of the source.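 Rule for the calls: active = differentiation response of at least 50%, scaled between solvent and reference control, from cells with both markers; inactive = the rest.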
# Test: AML differentiation inducers, ER-HoxA9 marrow cells – cell-based, GFP/MAC1 double positive, flow cytometry, validation set, primary screen (AID 588685);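 note: compound exposure lasts four days before antibody staining and flow analysis; 0% = DMSO wells and 100% = 5 µM fulvestrant positive control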
# Settings: hits give high values, normalized: vehicle 0, fulvestrant 100
row,Compound,differentiation response
1,NS(=O)(=O)c1cc2c(cc1Cl)NC(C1C[C@H]3C=C[C@@H]1C3)NS2(=O)=O (some centres undefined),-17.7% (inactive)
2,CC(=O)NC1C(OCc2ccccc2)OC(COC(C)=O)C(OC(C)=O)C1OC(C)=O (centres undefined),-6.03% (inactive)
3,O=CNC1CCCc2c1[nH]c1ccc(Cl)cc21 (centres undefined),8.06% (inactive)
4,O=C(O)CP(=O)(O)O,-4.57% (inactive)
5,Cc1cccc(Nc2ccccc2C(=O)O)c1C,-12.9% (inactive)
6,CC1(C)CC(NCc2ccccc2)CCO1 (centres undefined),-7.94% (inactive)
7,Cc1ccccc1C(=O)NCC(=O)O,-13.3% (inactive)
8,CCOc1cc2c3c(c1)C(C)=CC(C)(C)N3C(=O)C2=O,-0.8% (inactive)
9,O=C(N1CCCC1)C12CC3CC(C1)CC(C(=O)N1CCCC1)(C3)C2,-7.2% (inactive)
10,O=C(NC(Nc1ccccn1)C(Cl)(Cl)Cl)c1ccccc1 (centres undefined),-10.4% (inactive)
11,COc1cc(NC(=S)NC(=O)c2cccs2)ccc1NC(=O)C(C)C,-28% (inactive)
12,COc1ccc(CCN(C)CCCC(C#N)(c2cc(OC)c(OC)c(OC)c2)C(C)C)cc1OC (centres undefined),3.18% (inactive)
13,O=C1C(Cc2c[nH]c3ccccc23)NC(=S)N1Cc1ccccc1 (centres undefined),7.13% (inactive)
14,CC(C)(C)C(=O)NC(=S)NNC(=O)c1ccncc1,-7.94% (inactive)
15,CCOC(=O)N1CCN(Cc2nc(Cc3cccc(F)c3)no2)CC1,4.15% (inactive)
16,C[C@@H]1C[C@H](Nc2ccccc2)c2ccccc2N1C(=O)c1cccnc1,29.6% (inactive)
17,OC(CCN1CCCC1)(c1ccccc1)C1CCCCC1 (centres undefined),-4.91% (inactive)
18,Cc1cc(Cl)cc2c1NC(=O)[C@]21[C@@H]2C(=O)N(Cc3ccccc3)C(=O)[C@@H]2[C@@H]2CCCN21,-14.8% (inactive)
19,O=C(/C=C/c1ccco1)Nc1ccccc1C(=O)O,23.2% (inactive)
20,CC(C)c1ccc(/C=C/C(=O)O)cc1,-2.4% (inactive)

row,Compound,differentiation response
1,CCN(CC)CC(=O)Nc1c(C)cccc1C,-8.8% (inactive) and -15.2% (inactive)
2,CC1=C(C)C(=O)C(CCCCC#CCCCC#CCO)=C(C)C1=O,5.85% (inactive)
3,COc1cc(C=NCC2OCCc3ccccc32)cc(OC)c1 (centres undefined),-7.2% (inactive)
4,CN(C)CCCN1c2ccccc2CCc2ccccc21,6.11% (inactive)
5,COc1ccc2nc(S(=O)Cc3ncc(C)c(OC)c3C)[nH]c2c1 (centres undefined),52.5% (active)
6,COc1ccc(CNCCC2(C(C)C)CCOC(C)(C)C2)cc1 (centres undefined),0.24% (inactive)
7,COc1cccc(CN2C(=O)N(C(C)C)C(N(O)C(=O)NC(C)C)C2(C)C)c1OC (centres undefined),7.09% (inactive)
8,Cc1ccc(S(=O)(=O)N[C@@H](Cc2ccccc2)C(=O)CCl)cc1,-4% (inactive)
9,COCCN(CCOC)Cc1c(C)[nH]c2c(C)c(C)ccc2c1=O,-10.4% (inactive)
10,CCOC(=O)C(NC(=O)CCC(=O)Nc1ccc(S(N)(=O)=O)cc1)C(O)c1ccccc1 (centres undefined),-7.94% (inactive)
11,Cc1ccccc1N1C(N)=NC(N)=NC1(C)C,-19.2% (inactive)
12,CC1Cc2ccccc2N1NC(=O)c1ccc(Cl)c(S(N)(=O)=O)c1 (centres undefined),11.8% (inactive)
13,CC1=C(/C=C/C(C)=C/C=C/C(C)=C/C(=O)O)C(C)(C)CCC1,-6.96% (inactive)
14,N/C(=N\OC(=O)/C=C/c1ccccc1)c1ccc(Br)cc1,-3.67% (inactive)
15,CCOc1ccc(C(=O)C(C)=O)c(OCC)c1,-13.3% (inactive)
16,COc1ccc(C=O)c(OC)c1,-9.91% (inactive)
17,CC1=NN(c2ccccc2)C(=O)C1,2.74% (inactive)
18,COCC1CCCN(Cc2cn[nH]c2-c2cc3ccccc3o2)C1 (centres undefined),5.6% (inactive)
19,CC1(C)CC(=O)C(C2=NC(C)(C)Cc3ccccc32)=C(O)C1,-4.64% (inactive)
